Test results taken from the supplement of paper PMC11732987, “Enantioselective OTUD7B fragment discovery through chemoproteomics screening and high-throughput optimisation” (Communications Chemistry, 2025).
A number with no mark means an inactive call.

The targets below were run with ClCC(=O)N1CCC(CC#N)C1 (assay: log2 ratio of Biotin-Ahx-Ub-VS probe labelling (compound/DMSO); higher = less target engagement, active = hit call of the paper (q ≤ 0.05, log2 ratio ≤ -1)). Details: compound concentration: 50uM; treatment time: 3 h.
Protocol: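 Round 2 competitive ABPP in HEK293T lysate. Purified HTC-D2B compounds were tested at 50 and 200 µM for 3 h, followed by Biotin-Ahx-Ub-VS enrichment and diaPASEF LC-MS/MS. Values are the average log2 ratio (compound/DMSO) from an unpaired t-test (n=3 treated, n=26 DMSO).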

Sequence of UniProt Q13107 (Q13107 whole entry): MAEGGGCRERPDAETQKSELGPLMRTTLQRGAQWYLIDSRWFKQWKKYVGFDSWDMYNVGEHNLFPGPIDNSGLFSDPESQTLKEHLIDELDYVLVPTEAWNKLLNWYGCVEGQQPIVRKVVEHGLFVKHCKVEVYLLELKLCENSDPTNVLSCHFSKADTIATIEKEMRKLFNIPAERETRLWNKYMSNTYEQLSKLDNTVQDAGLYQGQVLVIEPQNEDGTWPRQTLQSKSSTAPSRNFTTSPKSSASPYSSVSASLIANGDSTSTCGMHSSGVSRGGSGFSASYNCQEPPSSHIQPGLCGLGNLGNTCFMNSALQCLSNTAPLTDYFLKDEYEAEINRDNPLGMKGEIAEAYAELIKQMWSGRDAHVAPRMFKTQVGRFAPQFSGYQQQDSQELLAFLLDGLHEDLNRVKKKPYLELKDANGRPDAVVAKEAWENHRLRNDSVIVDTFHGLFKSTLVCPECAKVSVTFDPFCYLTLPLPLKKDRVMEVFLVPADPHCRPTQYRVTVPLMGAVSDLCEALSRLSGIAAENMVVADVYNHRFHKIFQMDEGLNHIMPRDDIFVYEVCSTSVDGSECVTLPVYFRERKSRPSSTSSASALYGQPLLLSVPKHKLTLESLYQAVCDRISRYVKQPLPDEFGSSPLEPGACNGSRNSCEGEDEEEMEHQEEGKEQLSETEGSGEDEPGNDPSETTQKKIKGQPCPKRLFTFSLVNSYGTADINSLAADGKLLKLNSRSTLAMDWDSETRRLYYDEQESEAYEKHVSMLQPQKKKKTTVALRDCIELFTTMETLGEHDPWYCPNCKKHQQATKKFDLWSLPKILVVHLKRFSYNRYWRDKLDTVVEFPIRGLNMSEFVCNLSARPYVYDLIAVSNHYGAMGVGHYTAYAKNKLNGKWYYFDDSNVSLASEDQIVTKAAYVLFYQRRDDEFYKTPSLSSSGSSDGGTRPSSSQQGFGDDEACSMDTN
Sequence of UniProt P62068 (P62068 whole entry): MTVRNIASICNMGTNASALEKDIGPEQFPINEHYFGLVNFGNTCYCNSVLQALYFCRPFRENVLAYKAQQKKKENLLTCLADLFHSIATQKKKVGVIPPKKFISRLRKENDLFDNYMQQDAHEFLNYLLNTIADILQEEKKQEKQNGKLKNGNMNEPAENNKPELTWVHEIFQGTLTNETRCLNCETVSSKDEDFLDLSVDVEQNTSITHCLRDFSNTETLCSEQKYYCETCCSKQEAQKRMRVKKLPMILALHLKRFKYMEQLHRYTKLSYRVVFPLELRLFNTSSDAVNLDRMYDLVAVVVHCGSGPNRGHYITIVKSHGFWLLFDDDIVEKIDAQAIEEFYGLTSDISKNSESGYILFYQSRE
Sequence of UniProt Q70CQ2 (Q70CQ2 whole entry): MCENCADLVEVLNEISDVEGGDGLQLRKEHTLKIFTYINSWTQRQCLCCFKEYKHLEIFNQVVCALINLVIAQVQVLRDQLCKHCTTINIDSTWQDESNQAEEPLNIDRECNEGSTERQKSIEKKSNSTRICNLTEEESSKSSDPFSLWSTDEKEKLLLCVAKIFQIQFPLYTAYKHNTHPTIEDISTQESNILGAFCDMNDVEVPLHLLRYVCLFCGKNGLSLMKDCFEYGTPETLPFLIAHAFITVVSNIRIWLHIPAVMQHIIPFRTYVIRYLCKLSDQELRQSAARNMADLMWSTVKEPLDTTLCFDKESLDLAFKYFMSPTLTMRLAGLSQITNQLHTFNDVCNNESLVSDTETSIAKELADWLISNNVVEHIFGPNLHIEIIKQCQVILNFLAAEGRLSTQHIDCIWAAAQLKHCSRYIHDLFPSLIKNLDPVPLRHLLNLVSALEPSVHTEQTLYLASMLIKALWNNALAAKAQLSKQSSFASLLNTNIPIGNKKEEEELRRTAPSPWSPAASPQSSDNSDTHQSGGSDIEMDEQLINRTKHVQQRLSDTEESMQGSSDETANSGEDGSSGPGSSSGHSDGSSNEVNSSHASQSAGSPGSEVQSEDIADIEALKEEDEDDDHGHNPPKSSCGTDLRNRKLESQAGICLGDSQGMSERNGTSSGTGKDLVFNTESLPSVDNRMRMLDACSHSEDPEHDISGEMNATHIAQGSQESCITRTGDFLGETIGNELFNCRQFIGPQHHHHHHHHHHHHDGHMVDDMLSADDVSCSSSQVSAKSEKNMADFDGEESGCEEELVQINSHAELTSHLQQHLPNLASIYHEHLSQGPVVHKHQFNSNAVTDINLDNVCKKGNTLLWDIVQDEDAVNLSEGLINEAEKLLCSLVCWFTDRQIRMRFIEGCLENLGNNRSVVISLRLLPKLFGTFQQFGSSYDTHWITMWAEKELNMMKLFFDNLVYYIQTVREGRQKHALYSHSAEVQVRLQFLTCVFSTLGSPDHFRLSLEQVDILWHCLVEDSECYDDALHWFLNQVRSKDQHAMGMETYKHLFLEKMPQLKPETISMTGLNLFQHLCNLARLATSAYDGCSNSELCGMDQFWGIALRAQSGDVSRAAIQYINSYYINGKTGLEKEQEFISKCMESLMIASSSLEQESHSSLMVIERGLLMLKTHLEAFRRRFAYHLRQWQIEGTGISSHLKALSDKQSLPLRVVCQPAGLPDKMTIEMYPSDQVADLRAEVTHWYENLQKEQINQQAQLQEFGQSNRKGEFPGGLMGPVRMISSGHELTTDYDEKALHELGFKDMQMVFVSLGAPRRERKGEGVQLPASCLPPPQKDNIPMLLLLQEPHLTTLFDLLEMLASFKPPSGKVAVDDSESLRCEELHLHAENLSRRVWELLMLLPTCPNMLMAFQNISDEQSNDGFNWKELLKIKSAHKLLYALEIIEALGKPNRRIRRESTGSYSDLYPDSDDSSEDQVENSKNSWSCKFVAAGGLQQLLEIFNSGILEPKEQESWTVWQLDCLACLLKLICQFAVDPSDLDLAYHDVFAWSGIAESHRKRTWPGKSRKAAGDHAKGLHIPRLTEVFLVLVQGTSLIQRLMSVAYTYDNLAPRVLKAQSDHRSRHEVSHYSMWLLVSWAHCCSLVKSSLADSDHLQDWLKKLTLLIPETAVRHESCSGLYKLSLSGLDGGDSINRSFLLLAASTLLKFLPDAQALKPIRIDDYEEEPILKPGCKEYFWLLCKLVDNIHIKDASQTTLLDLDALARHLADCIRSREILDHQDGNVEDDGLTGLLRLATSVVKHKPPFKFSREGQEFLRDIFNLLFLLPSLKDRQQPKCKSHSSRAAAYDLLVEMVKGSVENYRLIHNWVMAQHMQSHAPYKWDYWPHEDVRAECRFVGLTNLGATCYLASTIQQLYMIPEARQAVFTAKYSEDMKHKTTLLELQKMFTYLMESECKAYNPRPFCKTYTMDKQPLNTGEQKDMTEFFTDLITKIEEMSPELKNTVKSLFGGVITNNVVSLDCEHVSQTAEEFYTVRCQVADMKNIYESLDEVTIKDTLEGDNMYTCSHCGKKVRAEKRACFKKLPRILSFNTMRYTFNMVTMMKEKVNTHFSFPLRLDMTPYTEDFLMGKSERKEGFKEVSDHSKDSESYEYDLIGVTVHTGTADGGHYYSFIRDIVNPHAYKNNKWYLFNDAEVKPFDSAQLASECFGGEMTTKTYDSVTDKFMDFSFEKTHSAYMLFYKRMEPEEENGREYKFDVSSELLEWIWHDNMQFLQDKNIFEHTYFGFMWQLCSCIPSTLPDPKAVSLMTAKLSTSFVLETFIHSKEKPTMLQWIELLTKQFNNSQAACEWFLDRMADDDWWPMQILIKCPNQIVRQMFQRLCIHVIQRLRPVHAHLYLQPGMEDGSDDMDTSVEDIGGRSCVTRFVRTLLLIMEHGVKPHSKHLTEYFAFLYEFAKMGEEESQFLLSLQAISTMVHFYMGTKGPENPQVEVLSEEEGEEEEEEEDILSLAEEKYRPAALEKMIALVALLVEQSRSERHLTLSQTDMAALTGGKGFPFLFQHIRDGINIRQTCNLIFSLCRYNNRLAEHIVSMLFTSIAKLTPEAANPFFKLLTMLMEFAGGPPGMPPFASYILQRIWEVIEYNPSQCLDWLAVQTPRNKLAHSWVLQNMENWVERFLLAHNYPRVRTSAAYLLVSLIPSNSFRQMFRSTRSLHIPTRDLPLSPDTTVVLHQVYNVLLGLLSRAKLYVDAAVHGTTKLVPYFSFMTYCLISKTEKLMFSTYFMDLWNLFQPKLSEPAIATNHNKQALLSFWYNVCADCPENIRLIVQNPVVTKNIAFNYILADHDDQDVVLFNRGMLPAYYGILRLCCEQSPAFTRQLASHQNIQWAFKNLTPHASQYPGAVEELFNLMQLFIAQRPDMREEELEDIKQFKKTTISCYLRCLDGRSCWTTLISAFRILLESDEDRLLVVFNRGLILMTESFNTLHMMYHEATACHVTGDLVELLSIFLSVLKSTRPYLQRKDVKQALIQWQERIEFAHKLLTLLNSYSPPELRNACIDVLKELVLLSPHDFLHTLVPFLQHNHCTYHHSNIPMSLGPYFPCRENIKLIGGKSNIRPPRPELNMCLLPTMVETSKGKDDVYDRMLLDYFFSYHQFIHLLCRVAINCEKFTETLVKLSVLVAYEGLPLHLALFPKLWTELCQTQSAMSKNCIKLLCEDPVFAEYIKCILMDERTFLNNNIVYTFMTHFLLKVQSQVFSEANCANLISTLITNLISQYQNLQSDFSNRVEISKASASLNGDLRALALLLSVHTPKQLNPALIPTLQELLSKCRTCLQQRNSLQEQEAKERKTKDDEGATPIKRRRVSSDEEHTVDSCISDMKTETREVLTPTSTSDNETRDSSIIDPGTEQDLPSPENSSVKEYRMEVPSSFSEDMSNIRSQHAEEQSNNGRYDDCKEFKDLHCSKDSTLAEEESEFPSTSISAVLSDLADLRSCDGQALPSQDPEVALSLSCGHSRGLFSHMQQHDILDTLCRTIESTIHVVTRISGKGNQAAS

Row | Target | log2 ratio of Biotin-Ahx-Ub-VS probe labelling
1 | USP7 (UniProt Q93009) | -0.141
2 | ALG13 (UniProt Q9NP73) | 0.259
3 | UniProt P51784 | -0.0555
4 | USP42 (UniProt Q9H9J4) | -0.0062
5 | OTUD4 (UniProt Q01804) | -0.19
6 | EIF3F (UniProt O00303) | -0.172
7 | USP4 (UniProt Q13107) | -0.106
8 | USP34 (UniProt Q70CQ2) | 0.721
9 | USP10 (UniProt Q14694) | -0.155
10 | USP14 (UniProt P54578) | -0.25
11 | UniProt Q9P2H5 | -0.115
12 | USP8 (UniProt P40818) | -0.261
13 | USP28 (UniProt Q96RU2) | -0.0624
14 | USP36 (UniProt Q9P275) | -0.193
15 | PSMD7 (UniProt P51665) | 0.408
16 | UniProt Q70EL2 | -0.0717
17 | USP24 (UniProt Q9UPU5) | -0.155
18 | USP46 (UniProt P62068) | -0.14
19 | USP5 (UniProt P45974) | -0.0602
20 | EIF3H (UniProt O15372) | 0.0416

Same assay, conditions: compound concentration: 200uM; treatment time: 3 h

Row | Target | log2 ratio of Biotin-Ahx-Ub-VS probe labelling
21 | USP7 (UniProt Q93009) | -0.201
22 | ALG13 (UniProt Q9NP73) | 0.307
23 | UniProt P51784 | -0.0925
24 | USP42 (UniProt Q9H9J4) | 0.221
25 | OTUD4 (UniProt Q01804) | -0.226
26 | EIF3F (UniProt O00303) | 0.14
27 | USP4 (UniProt Q13107) | 0.254
28 | USP34 (UniProt Q70CQ2) | -0.382
29 | USP10 (UniProt Q14694) | -0.0316
30 | USP14 (UniProt P54578) | 0.0716
31 | UniProt Q9P2H5 | 0.00502
32 | USP8 (UniProt P40818) | -0.168
33 | USP28 (UniProt Q96RU2) | -0.291
34 | USP36 (UniProt Q9P275) | 0.0225
35 | PSMD7 (UniProt P51665) | 0.631
36 | UniProt Q70EL2 | -0.437
37 | USP24 (UniProt Q9UPU5) | -0.576
38 | USP46 (UniProt P62068) | -0.548
39 | USP5 (UniProt P45974) | 0.0332
40 | EIF3H (UniProt O15372) | 0.0793
